From article PMC7819943, “Rice protein-binding microarrays: a tool to detect cis-acting elements near promoter regions in rice”
In all, about 39,000 sequences were measured (“fluorescence intensity (a.u.)”: median about 4,300, highest 2% from about 39,000 on). The sample holds the highest values, similar sequences and a random draw of the others, so the mix is not that of the screen.

Molecular target: T1, OsSMF1 (Oryza sativa, UniProt Q6ZLB0 1-436)
T1 sequence: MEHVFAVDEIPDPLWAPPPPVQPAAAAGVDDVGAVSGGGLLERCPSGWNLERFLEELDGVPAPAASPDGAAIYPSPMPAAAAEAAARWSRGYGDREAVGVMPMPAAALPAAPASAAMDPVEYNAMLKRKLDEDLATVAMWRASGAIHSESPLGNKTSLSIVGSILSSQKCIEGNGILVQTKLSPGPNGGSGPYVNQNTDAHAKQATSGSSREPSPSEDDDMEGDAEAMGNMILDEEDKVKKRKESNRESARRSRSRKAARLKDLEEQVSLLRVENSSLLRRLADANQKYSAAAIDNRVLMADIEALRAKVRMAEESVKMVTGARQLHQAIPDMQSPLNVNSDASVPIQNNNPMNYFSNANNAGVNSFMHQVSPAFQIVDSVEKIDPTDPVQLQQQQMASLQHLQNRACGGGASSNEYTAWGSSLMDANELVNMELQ
Experiment: protein-binding microarray (RPBM); PBS, 2% BSA, 51.3 ng/ul salmon testes DNA, 50 uM zinc acetate, 200 nM TF, 25 C, 1 h; high values mean tight binding
Settings: protein: recombinant; tags: N-terminal polyhistidine and DsRed monomer fusion (pET32a); chain copies: 2; label: CyDye5-dUTP incorporated in the synthesized complementary strand; 3' TTTTT single-stranded linker to array surface; dsDNA, one strand shown
Method in brief: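 The binding signal for each feature is its fluorescence intensity in arbitrary units. An Axon 4000B scanner was used to read a custom Agilent array that had been made double-stranded with Cy5-dUTP primer extension, blocked with 2% BSA, incubated at 25 °C for 1 h with 200 nM protein in PBS, 2% BSA, salmon testes DNA and 50 µM zinc acetate, and washed. The protein was an N-terminal polyhistidine–DsRed transcription factor fusion from E. coli BL21-CodonPlus, purified on Ni–NTA.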

First: CGGGCACTCTCGTCTCCGACGTGAAGGCCCGAGATCACTGCGGAGTCACCTAGTGCAG
Second: CGACCGACCCTCGCCCGCCCACCGCCGTCACTCTCGTCTGCGGAGTCACCTAGTGCAG
The binding signal of the first is higher: 60900 fluorescence intensity (a.u.) for the first, 3920 fluorescence intensity (a.u.) for the second.

Going from “GGTTGATTATTCCGTCGGCGTCAGCCATCAGGTGCATCACCGGAGTCACCTAGTGCAG” to “TCTTTCGTCGCAATGCCACGCCATCATCGATCCCTTTCCTCGGAGTCACCTAGTGCAG”, the binding signal rises from 3270 fluorescence intensity (a.u.) to 14800 fluorescence intensity (a.u.).

Going from “TTTCGGGATCCGACACGGGCTGAATCCGGCCCATCCAAACCGGAGTCACCTAGTGCAG” to “GGAGTAGATATTATCACTAGCTAGTCACACGGACACAGTGCGGAGTCACCTAGTGCAG”, the binding signal falls from 37800 fluorescence intensity (a.u.) to 4900 fluorescence intensity (a.u.).

Going from “TAAACGCAAATTCTATATCACAACCACGTAAGTTTAGTAGCGGAGTCACCTAGTGCAG” to “GTCTAGCTAGTGCAATTAGAGTAACCTATATATCACACAACGGAGTCACCTAGTGCAG”, the binding signal rises from 3870 fluorescence intensity (a.u.) to 52200 fluorescence intensity (a.u.).

Compared with “TCGCCGCCGCGGCCGCCTCCACCTCATCATCTCCCACCTCCGGAGTCACCTAGTGCAG”, “CACGGCCTCACCTCCCAGCCCGCGAGCACCGGCGGACGGACGGAGTCACCTAGTGCAG” is higher in binding signal: 7900 fluorescence intensity (a.u.) for the first, 42400 fluorescence intensity (a.u.) for the second.

Going from “GCTGCCAGCGCCGCCGCCACCTGTGTCGGCACGCGAGCGCCGGAGTCACCTAGTGCAG” to “AGGGCGAGGAGGCGCTTGAGGGCGTCGAGCTTGTCGGCATCGGAGTCACCTAGTGCAG”, the binding signal rises from 3350 fluorescence intensity (a.u.) to 28400 fluorescence intensity (a.u.).

Going from “GCGGCGCATCCAGGAGGTTGAGTCGAGCACGCCACCGCTGCGGAGTCACCTAGTGCAG” to “ACATCACCACCCACCTCACCCTGCCGCTCCCGAGCGCGATCGGAGTCACCTAGTGCAG”, the binding signal rises from 3420 fluorescence intensity (a.u.) to 4000 fluorescence intensity (a.u.).

Compared with “GTACGCGAGCATCCCGGCGTTGTCGAGGCGCTCCAGGACGCGGAGTCACCTAGTGCAG”, “ACCTCCCACACCTGTGTCGATCCAGGCAGGCCGAGCGCGACGGAGTCACCTAGTGCAG” is higher in binding signal: 40200 fluorescence intensity (a.u.) for the first, 43400 fluorescence intensity (a.u.) for the second.

Going from “TTGAGCAGCCTCCCTTCCCCGGCGAGCAGCCCCGCCGCCGCGGAGTCACCTAGTGCAG” to “GTCCCCGGCCTCGGCGCGCGGCGAGCACCGTGCCGCCCCACGGAGTCACCTAGTGCAG”, the binding signal rises from 3720 fluorescence intensity (a.u.) to 24000 fluorescence intensity (a.u.).

Compared with “AAACTGGCAAACGCGTCACATGAGTTTTACCTACCAATGTCGGAGTCACCTAGTGCAG”, “ATTTCAATGTCAAGATGAGAAGGGAATTTAAGAGCCTGCACGGAGTCACCTAGTGCAG” is higher in binding signal: 3230 fluorescence intensity (a.u.) for the first, 22800 fluorescence intensity (a.u.) for the second.

Going from “GCGCAGGCAACCACCCCACCCTTCTTCTCGAAACCTCTTCCGGAGTCACCTAGTGCAG” to “ATGAAGGATGCTTAAAAGTCTATTTTGCCTCGGCAAAATACGGAGTCACCTAGTGCAG”, the binding signal rises from 3290 fluorescence intensity (a.u.) to 28700 fluorescence intensity (a.u.).

First: TTTCACGAAACCCAGTGATCCTGTCAGGTATCCTATGTACCGGAGTCACCTAGTGCAG
Second: TTGTACAGCAGCGTGCTTCCATATGAGGAAATCCACTTCTCGGAGTCACCTAGTGCAG
The binding signal of the first is lower: 3760 fluorescence intensity (a.u.) for the first, 44200 fluorescence intensity (a.u.) for the second.

Going from “TTCTCTTCCAAAGGAAATGTATAAATCCACCATTAACTTTCGGAGTCACCTAGTGCAG” to “GAAACCTGATGATGCTTGATGGAAATCCATTAGACAGCGTCGGAGTCACCTAGTGCAG”, the binding signal falls from 19900 fluorescence intensity (a.u.) to 4580 fluorescence intensity (a.u.).

First: CGGCCCAGCAGGCGAGCGTGACGTGGACCGGTCGTTTCGCCGGAGTCACCTAGTGCAG
Second: TTGGCTGGAGCATCGTCACTACTATTCGACACTAAGGTGTCGGAGTCACCTAGTGCAG
The binding signal of the first is higher: 5650 fluorescence intensity (a.u.) for the first, 3240 fluorescence intensity (a.u.) for the second.

Compared with “AGAATTCCGTGATACGCGCATACGCGTCGACAAGAGAAATCGGAGTCACCTAGTGCAG”, “GCCTCGAACGACGTGTGGACGCGATGGAAGATGCGTTCTGCGGAGTCACCTAGTGCAG” is lower in binding signal: 3280 fluorescence intensity (a.u.) for the first, 3210 fluorescence intensity (a.u.) for the second.

First: GGAAGGCGACGCGTTACTGTGCACGATGCGGACCTCGAAACGGAGTCACCTAGTGCAG
Second: CCACGCGTCGTCGACGTACTGCGCGATGACGGCGGACTCGCGGAGTCACCTAGTGCAG
The binding signal of the first is higher: 60400 fluorescence intensity (a.u.) for the first, 4700 fluorescence intensity (a.u.) for the second.

First: ACGCGCTCGCCTCGCGTCATCGGATCAAATGGTGGAGGCGCGGAGTCACCTAGTGCAG
Second: TCGCTCGCTCGCCTGCCAAATCTGCATTGGTGCTAGGAGGCGGAGTCACCTAGTGCAG
The binding signal of the first is higher: 3970 fluorescence intensity (a.u.) for the first, 3730 fluorescence intensity (a.u.) for the second.

Compared with “CATACATGGAAAAGACAAATCGCCTGGTGCATGAGGCGCTCGGAGTCACCTAGTGCAG”, “TCCTTTCGTTATCTGTACGGCAGTGACGTCCACGACTCGACGGAGTCACCTAGTGCAG” is lower in binding signal: 40600 fluorescence intensity (a.u.) for the first, 4340 fluorescence intensity (a.u.) for the second.

First: CTGCAGTACAACAAACATGATAGTACTTGAAATCATCTTGCGGAGTCACCTAGTGCAG
Second: CAACAAGCGGGTGGCTGGAAGGTGTGTGTGTGAGAGAGAGCGGAGTCACCTAGTGCAG
The binding signal of the first is higher: 27400 fluorescence intensity (a.u.) for the first, 3180 fluorescence intensity (a.u.) for the second.

Going from “GATATCACAACCTGACCCACATTAGTCACACGCACTCACACGGAGTCACCTAGTGCAG” to “TGGAGTAAACGATGAATACATGTTATAATAGTGTAGATTGCGGAGTCACCTAGTGCAG”, the binding signal rises from 3790 fluorescence intensity (a.u.) to 65100 fluorescence intensity (a.u.).

Going from “CTATTGTATGAATTGGCTATAGATGATTTGGAGGCAGTAGCGGAGTCACCTAGTGCAG” to “GTAAGAATTGGCTGTTAGATTGGCTATAAATGAATTGGAGCGGAGTCACCTAGTGCAG”, the binding signal rises from 3800 fluorescence intensity (a.u.) to 50800 fluorescence intensity (a.u.).

Compared with “GTATTGTGTGTATTTATACATCATGAAAGAATAGAATAAACGGAGTCACCTAGTGCAG”, “ATAAAGAATATGTAGAATTGGAACTATGCTAAGAGAAGAGCGGAGTCACCTAGTGCAG” is lower in binding signal: 28600 fluorescence intensity (a.u.) for the first, 3280 fluorescence intensity (a.u.) for the second.

With “ATGAGTGTGAGTGTGGCATGCGTGCATGTGTAATAGTAAACGGAGTCACCTAGTGCAG” the binding signal was 3480 fluorescence intensity (a.u.).
